Source: PubChem
In the library only some 11% were active in any assay of this set; here they are far more common.
IMPase inh: qHTS Assay for Identifying the Cell-Membrane Permeable IMPase Inhibitors | AID 901, 2007 | inhibition (IP1 accumulation), % at 46.1 µM | 120,000 tested, under 10 active | CHO-M1 cells, IP1 accumulation, HTRF TR-FRET ratio | Inositol monophosphatase 1 (Rattus norvegicus), P97697; active = well fitted curve in the direction sought with a large enough effect in the signal ratio, not every such curve was filed as active; inconclusive = small, poorly fitted or top-dose-only effect, or a change in a side signal; inactive = no such curve, though single readings can be large or run the other way; the % refers to the signal ratio;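 also: cells stimulated with carbachol in lithium chloride buffer; higher means more IMPase inhibition seen as more IP1 and lower FRET ratio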
Target sequence (P97697 whole entry, looked up): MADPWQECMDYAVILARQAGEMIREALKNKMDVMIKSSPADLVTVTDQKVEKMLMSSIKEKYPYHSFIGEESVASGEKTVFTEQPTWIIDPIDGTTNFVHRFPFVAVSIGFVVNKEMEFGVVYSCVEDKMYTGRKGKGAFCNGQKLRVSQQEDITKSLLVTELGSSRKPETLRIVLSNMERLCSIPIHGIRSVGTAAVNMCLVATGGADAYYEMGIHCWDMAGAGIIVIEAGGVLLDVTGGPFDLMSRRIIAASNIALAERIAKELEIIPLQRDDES
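The IP-One HTRF competitive assay in carbachol-stimulated CHO-M1 cells quantifies cellular IP1. Compounds spanned up to 46 uM final, and activity is expressed as AC50 from concentration-response fits of the ratio and donor data.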
NPSR antagonist: qHTS Assay for Antagonists of the Neuropeptide S Receptor: cAMP Signal Transduction; CHO-NPSR cells, cAMP TR-FRET, antagonist mode; Potency, µM (top dose mostly 38.3 µM), usual class: inhibitors; 220,000 tested, 1% active; AID 1461, 2008; active = well fitted curve in the direction sought with a large enough effect; inconclusive = small, poorly fitted or top-dose-only effect, or another doubt; inactive = no such curve, though single readings can be large; an effect the other way counts as inactive or inconclusive; also: nearly all actives have a fitted effect of over 50% in size
Target sequence (Q6W5P4 whole entry, looked up): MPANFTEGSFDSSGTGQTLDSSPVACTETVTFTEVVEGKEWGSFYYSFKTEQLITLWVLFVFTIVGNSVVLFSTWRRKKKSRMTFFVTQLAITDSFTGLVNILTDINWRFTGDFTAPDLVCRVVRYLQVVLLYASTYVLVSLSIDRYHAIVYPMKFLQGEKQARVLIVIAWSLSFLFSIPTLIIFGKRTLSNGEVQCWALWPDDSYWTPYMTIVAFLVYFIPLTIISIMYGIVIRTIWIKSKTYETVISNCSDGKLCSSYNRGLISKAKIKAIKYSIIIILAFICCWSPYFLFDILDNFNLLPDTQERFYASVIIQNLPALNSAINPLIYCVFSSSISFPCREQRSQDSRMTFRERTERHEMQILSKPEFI
HPGD block: qHTS Assay for Inhibitors of HPGD (15-Hydroxyprostaglandin Dehydrogenase). 15-hydroxyprostaglandin dehydrogenase [NAD(+)] (Homo sapiens), P15428. purified HPGD, NADH fluorescence kinetic, PGE2 substrate. Potency, µM, most hits filed as inhibitors. 150,000 tested, 4.3% active. AID 894, 2007
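20 nM HPGD preincubated 15 min at room temperature with compound in 50 mM Tris-HCl pH 8, 0.01% Tween 20. Started with 1 mM NAD+ and 30 uM prostaglandin E2; NADH fluorescence (360/450 nm) read 5 times over 30-s intervals, last minus first.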
IMPase Li cell: qHTS Assay for Identifying the Cell-Membrane Permeable IMPase Inhibitors: Potentiation with Lithium | CHO-M1 cells, IP1 TR-FRET (IP-One), carbachol + lithium | 210,000 tested, 0.35% active | AID 1457, 2008 | Potency, µM (series often up to 59.4 µM), actives largely listed as inhibitors; active = well fitted curve in the direction sought with a large enough effect; inconclusive = small, poorly fitted or top-dose-only effect, or another doubt; inactive = no such curve, though single readings can be large; an effect the other way counts as inactive or inconclusive;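 also: IP1 builds up when IMPase is blocked and the TR-FRET signal falls; nearly all actives have a fitted effect of over 50% in size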
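IP1 accumulation measured by competitive TR-FRET in lysed CHO-M1 cells after 30 min compound exposure at 37C, with a small lithium addition to potentiate weak responses. Hill-equation AC50 from ratio and donor-channel data.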
ALDH1A1 block: qHTS Assay for Inhibitors of Aldehyde Dehydrogenase 1 (ALDH1A1); Aldehyde dehydrogenase 1A1 (Homo sapiens), P00352; Purified ALDH1A1, NADH fluorescence, propionaldehyde substrate; Potency, µM (titrated, usually from 75.3 µM), actives largely listed as inhibitors; 220,000 tested, 7.3% active
PNC assembly inh: High Content Assay for Compounds that inhibit the Assembly of the Perinucleolar Compartment; PC3M PTB-GFP, PNC prevalence imaging, 16 h; active compounds read low; AID 2417, 2010; 140,000 tested, 3.1% active; activity change (PNC), negative = inhibition, % at 10 µM;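 active = readout at or below -70, meaning at least 70% loss of cells showing the perinucleolar compartment, a nuclear body marking cancer cells; inconclusive = readout between -30 and a set limit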
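Read-out is percentage of cells bearing a perinucleolar compartment, from automated 20x imaging of fixed, Hoechst-stained PC3M PTB-GFP cells. Cells were seeded 4 h, then exposed 16 h to compound (23 nl of library stock) in duplicate plates.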
A number is an active result; [ ] = remark or other dose. Unless noted, calls follow the shape of the dose curve; as a rule, active = well fitted inhibition curve with a large enough effect (not every such curve was filed as active); inconclusive = small, poorly fitted or top-dose-only effect, or another doubt; inactive = no such curve, though single readings can be large or run the other way.

Results for CCOC(=O)c1ccc(N2C(=O)CC(N3CCC(Nc4ccc(F)cc4)CC3)C2=O)cc1 (stereo not drawn) ?
IMPase inh: inactive; NPSR antagonist: inactive; HPGD block: inactive; IMPase Li cell: inactive; ALDH1A1 block: 3.2µM; PNC assembly inh: inactive

Results for Cc1[nH]c2ccccc2c1C(=O)COC(=O)c1ccc([N+](=O)[O-])s1 ?
NPSR antagonist: inactive; IMPase Li cell: inactive; ALDH1A1 block: 11µM

What do the screens show for `CC(C)(C)c1ccc(O)c(N)c1`?
IMPase inh: inactive; NPSR antagonist: inactive; HPGD block: inactive; IMPase Li cell: inactive; ALDH1A1 block: inconclusive; PNC assembly inh: inactive

Results for CCOc1ccc2nc(NC(=O)c3ccc(S(=O)(=O)N4CCOCC4)cc3)sc2c1 ?
IMPase inh: inactive; NPSR antagonist: inactive; HPGD block: inactive; IMPase Li cell: inactive; ALDH1A1 block: inactive; PNC assembly inh: inactive

How did S=C(NCC1CCCO1)N1CCN(c2ccccc2)CC1 (stereo not drawn) do in these assays?
NPSR antagonist: inactive; IMPase Li cell: inactive; ALDH1A1 block: inactive

Results for FC(F)(F)c1ccccc1-c1cncnc1NCc1cccs1 ?
IMPase Li cell: inactive; ALDH1A1 block: inconclusive

Results for c1cc(C(c2nnnn2C2CCCCC2)N2CCN3CCCC3C2)ccn1 (stereo not drawn) ?
IMPase inh: inactive; NPSR antagonist: inactive; HPGD block: inactive; IMPase Li cell: inactive; ALDH1A1 block: inactive; PNC assembly inh: inactive

What do the screens show for `COc1cc(C(CCN2CCN(c3ccccc3)CC2)c2c(OC)cc(OC)c3c(C)cc(=O)oc23)cc(OC)c1OC` (stereo not drawn)?
NPSR antagonist: 6.3µM

Results for CCOc1ccc(/C(O)=C2\C(=O)C(=O)N(c3cc(C)on3)C2c2ccccc2OC)cc1 (stereo not drawn) ?
IMPase inh: inconclusive; NPSR antagonist: inactive; HPGD block: inconclusive; IMPase Li cell: 5µM; ALDH1A1 block: 22µM; PNC assembly inh: inconclusive

What do the screens show for `O=C(c1ccc(S(=O)(=O)N2CCOCC2)cc1)N(c1ccccc1)C1C=CS(=O)(=O)C1` (stereo not drawn)?
IMPase inh: inactive[1.84 µM]; NPSR antagonist: inactive; HPGD block: inactive; IMPase Li cell: inactive; ALDH1A1 block: inconclusive; PNC assembly inh: inactive

Results for CCc1cc(C(=O)c2ccc(OC)cc2)c(NC(=O)CN2CCCC2)s1 ?
NPSR antagonist: inconclusive; ALDH1A1 block: 10µM

Results for O=C(CC(C(=O)N1CCc2ccccc21)n1ccnc1)NCc1ccccc1 (stereo not drawn) ?
IMPase inh: inactive; NPSR antagonist: inactive; HPGD block: inactive; IMPase Li cell: inactive; ALDH1A1 block: inactive; PNC assembly inh: inconclusive

Results for CC(=O)Nc1cccc(C)c1 ?
HPGD block: inactive; IMPase Li cell: inactive; ALDH1A1 block: inactive

What do the screens show for `COc1ccc(/C=N/NC(=O)CNc2c(Br)cc(C)cc2Br)c(C(=O)O)c1OC`?
NPSR antagonist: inactive; IMPase Li cell: inactive; ALDH1A1 block: 7.1µM

How did CC1=NOC(=O)/C1=C\c1ccc(-c2ccccc2Br)o1 do in these assays?
NPSR antagonist: 10µM; IMPase Li cell: 7.1µM; ALDH1A1 block: 18µM

What do the screens show for `CCSc1nc2c(c(-c3ccc(C)o3)c1C#N)CCCC2`?
IMPase inh: inactive; NPSR antagonist: inactive; HPGD block: inconclusive; IMPase Li cell: inactive; ALDH1A1 block: inconclusive; PNC assembly inh: -100

What do the screens show for `COc1cccc([C@@H]2Oc3ccc(OC)cc3C[C@H]2OC(=O)Nc2ccc(OC(F)F)cc2)c1`?
HPGD block: inactive; IMPase Li cell: inactive; ALDH1A1 block: inactive

Results for CCOC(=O)C1CCc2sc(N)c(C#N)c21 (stereo not drawn) ?
IMPase inh: inactive; NPSR antagonist: inactive; HPGD block: inactive; IMPase Li cell: inactive; ALDH1A1 block: inconclusive; PNC assembly inh: -135.3

Results for CC(=O)Nc1sc2c(c1C#N)CCC(C)C2 (stereo not drawn) ?
NPSR antagonist: inactive; IMPase Li cell: inactive; ALDH1A1 block: inactive

How did N#Cc1ccc(NC(=O)COC(=O)CNC(=O)C2CCCCC2)cc1 do in these assays?
IMPase inh: inactive; NPSR antagonist: inactive; HPGD block: inactive; IMPase Li cell: inactive; ALDH1A1 block: inactive; PNC assembly inh: -105

How did CC1Cc2ccccc2N1C(=O)CSc1nc2cc3c(cc2cc1C#N)OCO3 (stereo not drawn) do in these assays?
IMPase inh: inactive; NPSR antagonist: inactive; HPGD block: inactive; IMPase Li cell: inactive; ALDH1A1 block: inconclusive; PNC assembly inh: inactive

Results for Clc1ccc(C2CC(c3ccccc3)Nc3ncnn32)cc1 (stereo not drawn) ?
IMPase inh: inactive; NPSR antagonist: inactive; HPGD block: inactive; IMPase Li cell: inactive; ALDH1A1 block: inactive; PNC assembly inh: inactive

What do the screens show for `CS(=O)(=O)N(CC(=O)NCC1CCCO1)c1cccc([N+](=O)[O-])c1` (stereo not drawn)?
NPSR antagonist: inactive; IMPase Li cell: inactive; ALDH1A1 block: inactive

How did CSc1nc(C)cc(-n2cc(F)c(=O)[nH]c2=O)n1 do in these assays?
IMPase inh: inactive; NPSR antagonist: inactive[7.67 µM]; HPGD block: 14µM; IMPase Li cell: inactive; ALDH1A1 block: inactive; PNC assembly inh: inactive

Results for CCc1c(C)nc2ncnn2c1N1CCCC(C(=O)NCCc2ccc(OC)cc2)C1 (stereo not drawn) ?
IMPase inh: inactive; NPSR antagonist: inactive; HPGD block: inactive; IMPase Li cell: inactive; ALDH1A1 block: inconclusive; PNC assembly inh: inactive

What do the screens show for `N#CCCCS(=O)(=O)c1nc2ccccc2s1`?
HPGD block: inactive; IMPase Li cell: inactive; ALDH1A1 block: inactive

How did O=C(CSc1ccsc1[N+](=O)[O-])NCCc1ccc(Cl)cc1 do in these assays?
IMPase inh: inactive; NPSR antagonist: inactive; HPGD block: inactive; IMPase Li cell: inactive; ALDH1A1 block: inactive; PNC assembly inh: inconclusive

How did Cc1sc(NC(=O)C2CCCC2)c(C#N)c1C do in these assays?
NPSR antagonist: inactive; HPGD block: 10µM; IMPase Li cell: inactive; ALDH1A1 block: 14µM; PNC assembly inh: inconclusive

How did Clc1ccc(OCc2nn3c(-c4ccco4)nnc3s2)c(Cl)c1 do in these assays?
IMPase inh: inactive; NPSR antagonist: inactive; HPGD block: 3.2µM; IMPase Li cell: inactive; ALDH1A1 block: inactive; PNC assembly inh: inactive
